Measurements from PubChem BioAssay AID1159580 (chemical genetic matrix, 2015).
The campaign covered roughly 5,500 compounds. About 2,000 (36%) were called active. Not shown: some 18% with an inconclusive outcome. Rule as the data show it: active = normalized growth mostly below about 0.91 (no sharp cut-off); inconclusive = no clear call, values can overlap the other calls; inactive = mostly above about 0.92. Some of the results follow.

Assay: chemical genetic growth profiling, strain panel (AID 1159580);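 also: tested at 20 µM; growth read once vehicle control cultures reached saturation at 30 °C; 1 = growth at the plate median or of vehicle wells; lower values mean less growth of the strain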
Settings: growth OD
[1] = S. cerevisiae deletion strains, locus YAL013W, strain DEP1, stronger effect = lower value
[2] = S. cerevisiae deletion strains, locus YGR078C, strain PAC10, stronger effect = lower value
[3] = S. cerevisiae deletion strains, locus YMR263W, strain SAP30, stronger effect = lower value
[4] = S. cerevisiae deletion strains, locus YNL322C, strain KRE1, stronger effect = lower value
[5] = S. cerevisiae deletion strains, locus YPL055C, strain LGE1, stronger effect = lower value
[6] = S. cerevisiae deletion strains, locus YPL241C, strain CIN2, stronger effect = lower value
[7] = S. cerevisiae deletion strains, locus YHR030C, strain SLT2, stronger effect = lower value

Measured: normalized growth

O=C(O)[C@@H]1C[C@@H](C(=O)O)N1
inactive: [1] 1.02 | S. cerevisiae deletion strains, locus YAL040C, strain CLN3, stronger effect = lower value 1.08 | S. cerevisiae deletion strains, locus YCL061C, strain MRC1 (second series), stronger effect = lower value 1 | S. cerevisiae deletion strains, locus YER002W, strain NOP16, stronger effect = lower value 1 | [2] 1.01 | S. cerevisiae deletion strains, locus YGR229C, strain SMI1, stronger effect = lower value 0.986 | [3] 0.997 | S. cerevisiae deletion strains, locus YNL175C, strain NOP13, stronger effect = lower value 1 | S. cerevisiae deletion strains, locus YNL197C, strain WHI3, stronger effect = lower value 1.02 | S. cerevisiae deletion strains, locus YNL224C, strain SQS1, stronger effect = lower value 0.978 | [4] 0.986 | S. cerevisiae deletion strains, locus YOR083W, strain WHI5 (second series), stronger effect = lower value 1.03 | [5] 1.02 | [6] 0.992

CSc1sc(C#N)c2c1C(O)CCC2 (configuration not stated)
inactive: [1] 0.988 | S. cerevisiae deletion strains, locus YBR229C, strain ROT2, stronger effect = lower value 0.973 | S. cerevisiae deletion strains, locus YDL101C, strain DUN1, stronger effect = lower value 0.977 | S. cerevisiae deletion strains, locus YDR150W, strain NUM1, stronger effect = lower value 0.948 | S. cerevisiae deletion strains, locus YEL061C, strain CIN8, stronger effect = lower value 0.993 | [2] 0.983 | [7] 0.931 | S. cerevisiae deletion strains, locus YHR087W, strain rtc3, stronger effect = lower value 0.968 | S. cerevisiae deletion strains, locus YJR043C, strain POL32, stronger effect = lower value 0.961 | S. cerevisiae deletion strains, locus YJR075W, strain HOC1, stronger effect = lower value 0.96 | S. cerevisiae deletion strains, locus YKL190W, strain CNB1, stronger effect = lower value 0.992 | S. cerevisiae deletion strains, locus YLR039C, strain RIC1, stronger effect = lower value 1.01 | S. cerevisiae deletion strains, locus YLR058C, strain SHM2 (second series), stronger effect = lower value 0.982 | S. cerevisiae deletion strains, locus YLR085C, strain ARP6, stronger effect = lower value 1.03 | S. cerevisiae deletion strains, locus YLR262C, strain YPT6, stronger effect = lower value 1.01 | S. cerevisiae deletion strains, locus YML094W, strain GIM5, stronger effect = lower value 1 | S. cerevisiae deletion strains, locus YMR219W, strain ESC1, stronger effect = lower value 0.985 | [3] 0.95 | S. cerevisiae deletion strains, locus YNL128W, strain TEP1, stronger effect = lower value 0.975 | S. cerevisiae deletion strains, locus YNL153C, strain GIM3, stronger effect = lower value 0.976 | S. cerevisiae deletion strains, locus YNL298W, strain CLA4 (second series), stronger effect = lower value 0.964 | [4] 1 | S. cerevisiae deletion strains, locus YNR030W, strain Alg12, stronger effect = lower value 0.974 | S. cerevisiae deletion strains, locus YOL006C, strain TOP1, stronger effect = lower value 0.959 | [5] 0.902 | [6] 0.982 | S. cerevisiae deletion strains, locus YPR135W, strain CTF4, stronger effect = lower value 0.94 | S. cerevisiae strains, strain wild type, stronger effect = lower value 0.984

CC(C)(C)NC[C@H](O)c1ccc(O)c(CO)c1
inactive: S. cerevisiae deletion strains, locus YAL021C, strain ccr4, stronger effect = lower value 1.02 | S. cerevisiae deletion strains, locus YAL026C, strain drs2, stronger effect = lower value 1.03 | S. cerevisiae deletion strains, locus YAL030W, strain snc1, stronger effect = lower value 1.02 | S. cerevisiae deletion strains, locus YBL061C, strain skt5, stronger effect = lower value 1.01 | S. cerevisiae deletion strains, locus YBR009C, strain hhf1, stronger effect = lower value 1.03 | S. cerevisiae deletion strains, locus YBR023C, strain chs3, stronger effect = lower value 1.02 | S. cerevisiae deletion strains, locus YBR171W, strain sec66, stronger effect = lower value 1.04 | S. cerevisiae deletion strains, locus YBR231C, strain swc5, stronger effect = lower value 1.03 | S. cerevisiae deletion strains, locus YBR279W, strain paf1, stronger effect = lower value 1.02 | S. cerevisiae deletion strains, locus YCL011C, strain gbp2, stronger effect = lower value 1.02 | S. cerevisiae deletion strains, locus YCL016C, strain dcc1, stronger effect = lower value 1.02 | S. cerevisiae deletion strains, locus YCL061C, strain MRC1, stronger effect = lower value 1.01 | S. cerevisiae deletion strains, locus YCL069W, strain vba3, stronger effect = lower value 1.02 | S. cerevisiae deletion strains, locus YCR088W, strain abp1, stronger effect = lower value 1.02 | S. cerevisiae deletion strains, locus YDL005C, strain med2, stronger effect = lower value 1.02 | S. cerevisiae deletion strains, locus YDL040C, strain nat1, stronger effect = lower value 1.02 | S. cerevisiae deletion strains, locus YDR001C, strain nth1, stronger effect = lower value 1.01 | S. cerevisiae deletion strains, locus YDR069C, strain doa4, stronger effect = lower value 1.04 | S. cerevisiae deletion strains, locus YDR137W, strain rgp1, stronger effect = lower value 1.06 | S. cerevisiae deletion strains, locus YDR159W, strain sac3, stronger effect = lower value 1.04 | S. cerevisiae deletion strains, locus YDR195W, strain ref2 1.02 | S. cerevisiae deletion strains, locus YDR297W, strain sur2, stronger effect = lower value 1.05 | S. cerevisiae deletion strains, locus YDR334W, strain swr1, stronger effect = lower value 1.02 | S. cerevisiae deletion strains, locus YDR335W, strain msn5, stronger effect = lower value 1.01 | S. cerevisiae deletion strains, locus YDR392W, strain spt3, stronger effect = lower value 0.992 | S. cerevisiae deletion strains, locus YEL003W, strain gim4, stronger effect = lower value 1.01 | S. cerevisiae deletion strains, locus YEL037C, strain rad23, stronger effect = lower value 1 | S. cerevisiae deletion strains, locus YEL061C, strain CIN8 (second series), stronger effect = lower value 1.01 | S. cerevisiae deletion strains, locus YER015W, strain faa2, stronger effect = lower value 1.02 | S. cerevisiae deletion strains, locus YER016W, strain bim1, stronger effect = lower value 1.03 | S. cerevisiae deletion strains, locus YER111C, strain swi4, stronger effect = lower value 1.02 | S. cerevisiae deletion strains, locus YER155C, strain BEM2 (second series), stronger effect = lower value 1.03 | S. cerevisiae deletion strains, locus YFR010W, strain ubp6, stronger effect = lower value 1.02 | S. cerevisiae deletion strains, locus YGL167C, strain pmr1, stronger effect = lower value 1.01 | S. cerevisiae deletion strains, locus YGL173C, strain kem1, stronger effect = lower value 1.03 | S. cerevisiae deletion strains, locus YGL227W, strain vid30, stronger effect = lower value 1.01 | S. cerevisiae deletion strains, locus YGL240W, strain doc1, stronger effect = lower value 1.02 | S. cerevisiae deletion strains, locus YGL253W, strain hxk2, stronger effect = lower value 1.01 | S. cerevisiae deletion strains, locus YHR013C, strain ard1, stronger effect = lower value 1.04 | S. cerevisiae deletion strains, locus YHR027C, strain rpn1, stronger effect = lower value 1.02 | [7] 0.999 | S. cerevisiae deletion strains, locus YHR079C, strain IRE1, stronger effect = lower value 0.97 | S. cerevisiae deletion strains, locus YHR142W, strain chs7, stronger effect = lower value 1.01 | S. cerevisiae deletion strains, locus YJL092W, strain hpr5, stronger effect = lower value 1.02 | S. cerevisiae deletion strains, locus YJL095W, strain BCK1 (second series), stronger effect = lower value 1.01 | S. cerevisiae deletion strains, locus YJL095W, strain BCK1, stronger effect = lower value 0.966 | S. cerevisiae deletion strains, locus YJL115W, strain asf1, stronger effect = lower value 1.02 | S. cerevisiae deletion strains, locus YJL129C, strain trk1, stronger effect = lower value 1.03 | S. cerevisiae deletion strains, locus YJL154C, strain vps35, stronger effect = lower value 1.02 | S. cerevisiae deletion strains, locus YJL164C, strain tpk1, stronger effect = lower value 1.02 | S. cerevisiae deletion strains, locus YJL166W, strain qcr8, stronger effect = lower value 1.02 | S. cerevisiae deletion strains, locus YJL187C, strain SWE1, stronger effect = lower value 1.02 | S. cerevisiae deletion strains, locus YJR066W, strain TOR1, stronger effect = lower value 0.955 | S. cerevisiae deletion strains, locus YKL160W, strain elf1, stronger effect = lower value 1.02 | S. cerevisiae deletion strains, locus YKR026C, strain gcn3, stronger effect = lower value 1.01 | S. cerevisiae deletion strains, locus YKR091W, strain srl3, stronger effect = lower value 1.02 | S. cerevisiae deletion strains, locus YLL001W, strain dnm1, stronger effect = lower value 1.03 | S. cerevisiae deletion strains, locus YLL026W, stronger effect = lower value 1.03 | S. cerevisiae deletion strains, locus YLL041C, strain sdh2, stronger effect = lower value 1.02 | S. cerevisiae deletion strains, locus YLR027C, strain aat2, stronger effect = lower value 1.02 | S. cerevisiae deletion strains, locus YLR113W, strain HOG1, stronger effect = lower value 0.976 | S. cerevisiae deletion strains, locus YLR221C, strain rsa3, stronger effect = lower value 1.02 | S. cerevisiae deletion strains, locus YLR258W, strain gsy2, stronger effect = lower value 1.03 | S. cerevisiae deletion strains, locus YLR262C, strain YPT6 (second series), stronger effect = lower value 1.03 | S. cerevisiae deletion strains, locus YLR320W, strain mms22, stronger effect = lower value 1.02 | S. cerevisiae deletion strains, locus YLR342W, strain FKS1, stronger effect = lower value 1.03 | S. cerevisiae deletion strains, locus YLR357W, strain rsc2, stronger effect = lower value 1.06 | S. cerevisiae deletion strains, locus YLR370C, strain arc18, stronger effect = lower value 1.02 | S. cerevisiae deletion strains, locus YLR384C, strain iki3, stronger effect = lower value 1.02 | S. cerevisiae deletion strains, locus YML120C, strain ndi1, stronger effect = lower value 1.01 | S. cerevisiae deletion strains, locus YMR058W, strain fet3, stronger effect = lower value 1.02 | S. cerevisiae deletion strains, locus YMR125W, strain sto1, stronger effect = lower value 1.03 | S. cerevisiae deletion strains, locus YMR129W, stronger effect = lower value 1 | S. cerevisiae deletion strains, locus YMR205C, strain PFK2, stronger effect = lower value 1.02 | S. cerevisiae deletion strains, locus YMR231W, strain pep5, stronger effect = lower value 1.03 | S. cerevisiae deletion strains, locus YNL071W, strain lat1, stronger effect = lower value 1.02 | S. cerevisiae deletion strains, locus YNL183C, strain NPR1, stronger effect = lower value 0.912 | S. cerevisiae deletion strains, locus YNL209W, strain ssb2, stronger effect = lower value 1.02 | S. cerevisiae deletion strains, locus YNL248C, strain rpa49, stronger effect = lower value 1.01 | S. cerevisiae deletion strains, locus YNL322C, strain KRE1 (second series), stronger effect = lower value 1.01 | S. cerevisiae deletion strains, locus YNR049C, strain mso1, stronger effect = lower value 1.02 | S. cerevisiae deletion strains, locus YOR001W, strain rrp6, stronger effect = lower value 1.02 | S. cerevisiae deletion strains, locus YOR070C, strain gyp1, stronger effect = lower value 1.01 | S. cerevisiae deletion strains, locus YOR080W, strain dia2, stronger effect = lower value 1.02 | S. cerevisiae deletion strains, locus YOR083W, strain WHI5, stronger effect = lower value 1.01 | S. cerevisiae deletion strains, locus YOR106W, strain vam3, stronger effect = lower value 1.02 | S. cerevisiae deletion strains, locus YOR231W, strain MKK1, stronger effect = lower value 0.973 | S. cerevisiae deletion strains, locus YOR265W, strain rbl2, stronger effect = lower value 1.01 | S. cerevisiae deletion strains, locus YOR270C, strain vph1, stronger effect = lower value 1.07 | S. cerevisiae deletion strains, locus YOR290C, strain snf2, stronger effect = lower value 1.03 | S. cerevisiae deletion strains, locus YPL051W, strain arl3, stronger effect = lower value 1.02 | S. cerevisiae deletion strains, locus YPL078C, strain atp4, stronger effect = lower value 1.02 | S. cerevisiae deletion strains, locus YPL106C, strain sse1, stronger effect = lower value 1.03 | S. cerevisiae deletion strains, locus YPL240C, strain hsp82, stronger effect = lower value 1.02 | S. cerevisiae deletion strains, locus YPL256C, strain CLN2, stronger effect = lower value 0.971
